Source: PubChem
An excerpt weighted towards active compounds, which were near 6.7% of everything screened.
Pf Dd2 inh – P. falciparum Dd2 growth inhibitors, primary screen, SYBR Green fluorescence, single dose replicates; 72 h; hits give low values; activity change, % at 10 µM; hit rate 2.3% among 94,000; in the data active = activity change below about -80%; inconclusive = no clear call, values can overlap the other calls
C diff HTS – C. difficile growth inhibitors, primary screen, HTS; hit rate 0.25% among 86,000; growth activity, negative = inhibition, % at 16 µg/mL (by protocol); Clostridium difficile clinical isolate growth, OD600, 24 h; hits give low values;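 active = mean growth activity at or below -80% and every replicate also at or below -80%; inconclusive = mean at or below -80% but some replicate above -80%; inactive = mean growth activity above -80%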;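 note: 0% = DMSO wells and -100% = levofloxacin 16 µg/mL wells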
T cruzi growth-1 – T. cruzi intracellular proliferation inhibitors, primary screen, cell-based, beta-gal Tulahuen parasites, NIH3T3 host, luminescence; T. cruzi beta-gal in NIH3T3, GalScreen luminescence, 90 h; inhibition, % at 8.34 µM; hit rate 5.9% among 77,000; AID 624255, 2012;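 active = mean inhibition above about 93%, with at least 55% of replicates each passing it, limit read from the data, passing the limit was not always enough; inconclusive = only one of those two conditions holds; inactive = neither condition holds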
T cruzi growth-2 – T. cruzi intracellular proliferation inhibitors, confirmation, cell-based, NIH3T3 host, beta-gal parasite, luminescence, cherry-pick. shares compounds with T cruzi growth-1. T. cruzi beta-gal in NIH3T3, GalScreen luminescence, 90 h. inhibition, % at 8.35 µM. hit rate 72% among 5,600. AID 651739, 2012;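 active = mean replicate inhibition above about 95% and at least 55% of replicates individually reaching it, limit read from the data; inconclusive = only one of the two criteria is met; inactive = neither criterion is met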
T cruzi growth-3 – inhibitors of intracellular T. cruzi replication, confirmation, NIH3T3 host cells, beta-gal parasites, cherry-pick, set 2; shares compounds with T cruzi growth-1; T. cruzi beta-gal in NIH3T3, GalScreen luminescence, 90 h; hit rate 21% among 5,600; AID 651740, 2012; inhibition, % at 2.09 µM;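 active = mean inhibition above about 95%, with at least 55% of replicates also reaching it, limit read from the data; inconclusive = meets just one of the two conditions; inactive = meets neither condition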;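 note: plate controls were neutral control median for no effect and positive control median for full effect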
NIH3T3 tox – cytotoxicity in mouse NIH/3T3 fibroblasts, confirmation, cytotoxicity control for T. cruzi proliferation inhibitor project, cell-based, cherry-pick, single point. shares compounds with T cruzi growth-1. hit rate 14% among 5,600. NIH/3T3 viability, CellTiter-Glo ATP luminescence, 90 h. cytotoxicity (signal decrease), % at 8.35 µM;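 active = mean signal decrease across replicates above about 35% based on untreated-well scatter, with enough replicates individually passing, limit read from the data; inconclusive = no rule stated though some were filed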;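 note: 0% = median of neutral control wells and 100% = median of positive control wells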
3T3 cytotox 2 – NIH/3T3 fibroblast cytotoxicity, confirmation, cytotoxicity control, cell-based, cherry-pick, single point, set 2. shares compounds with T cruzi growth-1. hit rate 56% among 5,600. inhibition, % at 24.9 µM. NIH/3T3 viability, CellTiter-Glo ATP luminescence, 90 h. AID 651744, 2012;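 active = mean loss of cell viability signal at or above a set limit, and enough replicates individually reaching it; inconclusive = meets only the mean limit or only the replicate share; inactive = meets neither condition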;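 note: 0% = median of neutral control wells and 100% = median of positive control wells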
* marks the source's active call; other numbers are inactive results; ? = inconclusive; . = no result shown.

SMILES | Pf Dd2 inh | C diff HTS | T cruzi growth-1 | T cruzi growth-2 | T cruzi growth-3 | NIH3T3 tox | 3T3 cytotox 2
COc1ccc(CN(C)C[C@H]2OCCCC[C@@H](C)Oc3ccc(NS(=O)(=O)c4ccc(F)cc4)cc3C(=O)N([C@H](C)CO)C[C@@H]2C)cc1 | -34 | 0 | 3 | . | . | . | .
CNC[C@H]1Oc2ccc(NS(=O)(=O)c3ccc(F)cc3)cc2C(=O)N([C@@H](C)CO)C[C@H]1C | 27 | 1 | -37 | . | . | . | .
CO[C@@H]1CN(C)C(=O)c2cc(NC(=O)c3ccc(Oc4ccccc4)cc3)ccc2OC[C@H](C)NC[C@H]1C | -76 | -5 | 1 | . | . | . | .
C[C@@H]1CCCCO[C@H](CN(C)S(=O)(=O)c2ccc(Cl)cc2)[C@H](C)CN([C@H](C)CO)C(=O)c2cc(NC(=O)C3CCCCC3)ccc2O1 | -84* | -1 | 110* | 101* | 108* | -12 | 8
C/C=C/c1ccc2c(c1)O[C@H](CN(C)C(=O)Nc1cccc(F)c1)[C@@H](C)CN([C@@H](C)CO)S2(=O)=O | -18 | 4 | 42 | . | . | . | .
O=S(=O)(Cc1ccccc1)N1CCCCN2[C@H](CO)[C@@H](c3ccc(C#Cc4ccccc4)cc3)[C@H]2C1 | -22 | 54 | 57 | . | . | . | .
COc1ccccc1CN1[C@@H]2Cn3c(ccc(C4=CCCC4)c3=O)[C@H]1[C@@H](C(=O)N(C)C)[C@@H]2CO | . | 2 | 56 | . | . | . | .
C[C@@H]1CN([C@@H](C)CO)C(=O)CCCn2nncc2CO[C@@H]1CN(C)C(=O)NC1CCCC1 | 9 | -2 | ? | 17 | 19 | 2 | -16
O=C(NC1Cc2ccccc2C1)[C@@H]1[C@@H](CO)[C@@H]2Cn3c(ccc(-c4ccccc4)c3=O)[C@H]1N2 | 0 | -2 | 82 | . | . | . | .
O=C(Nc1cc(F)ccc1F)N1CCCCN2[C@H](C1)[C@@H](c1ccc(-c3ccccc3)cc1)[C@@H]2CO | -21 | 34 | 99* | 101* | 102* | 62* | 106*
C[C@H]1CCCCO[C@@H](CN(C)Cc2ccc(C(=O)O)cc2)[C@@H](C)CN([C@@H](C)CO)C(=O)c2cc(N(C)C)ccc2O1 | 26 | 2 | 5 | . | . | . | .
Cc1ccccc1-c1ccc([C@@H]2[C@H](CO)N3CCCCN(S(C)(=O)=O)C[C@@H]23)cc1 | 5 | -13 | 69 | . | . | . | .
C[C@H](CO)N1C[C@H](C)[C@@H](CN(C)C(=O)Cc2ccccc2)OCCCC[C@H](C)Oc2ccc(NC(=O)Nc3ccccc3)cc2C1=O | 24 | . | 48 | . | . | . | .
COc1ccc(-c2ccc3c(c2)O[C@H](CN(C)Cc2cccnc2)[C@H](C)CN([C@H](C)CO)S3(=O)=O)cc1 | -6 | -4 | . | . | . | . | .
O=C(N[C@@H]1C[C@@H]2O[C@H](CO)CC[C@@H]2O[C@@H]1CCc1ccc(C#Cc2ccccc2)cc1)c1ccccn1 | 1 | -3 | . | . | . | . | .
C[C@@H]1CN([C@@H](C)CO)C(=O)c2cccc(NC(=O)Nc3ccc(C(F)(F)F)cc3)c2O[C@H]1CN(C)S(=O)(=O)c1cccs1 | -35 | 13 | 99* | 101* | 71 | 33 | 39*
C/C=C/c1ccc([C@@H]2[C@H](CO)N3CCCCN(C(=O)Nc4cc(F)ccc4F)C[C@@H]23)cc1 | -57 | 24 | 92 | . | . | . | .
C[C@@H]1CN([C@H](C)CO)C(=O)CCCn2cc(nn2)CO[C@@H]1CN(C)C(=O)C1CC1 | -1 | -1 | -164 | . | . | . | .
C[C@H]1CCCCO[C@@H](CN(C)C(=O)Nc2ccc3c(c2)OCO3)[C@@H](C)CN([C@@H](C)CO)C(=O)c2cc(NC(=O)C3CCCCC3)ccc2O1 | -76 | -3 | 77 | . | . | . | .
O=C(Nc1ccc2c(c1)[C@H]1C[C@@H](CC(=O)N3CCc4ccccc4C3)O[C@@H](CO)[C@H]1O2)C1CCC1 | -14 | 3 | 31 | . | . | . | .
CN(C)C(=O)c1ccc(-c2ccc([C@@H]3[C@@H](C#N)N(C(=O)C4CC4)[C@H]3CO)cc2)cc1 | -31 | -19 | 104* | 99* | ? | 2 | 63*
Cc1ccc(S(=O)(=O)N2CC[C@@H]3[C@H](CO)Nc4ccc(-c5ccccc5F)cc4[C@@H]32)cc1 | -55 | -6 | 112* | 102* | 110* | 40* | 60*
CCC(=O)NC[C@H]1[C@@H](c2ccc(C3=CCCC3)cc2)[C@H](CO)N1C(C)=O | -1 | 15 | 101* | 35 | 75 | 9 | 26
C[C@@H]1CN([C@@H](C)CO)C(=O)Cc2cc(NS(C)(=O)=O)ccc2O[C@@H]1CN(C)Cc1ccc(C(=O)Nc2ccccc2N)cc1 | 8 | 1 | . | . | . | . | .
CN(C)C(=O)c1cccc(-c2ccc3c(c2)[C@@H]2[C@@H](CCN2C(=O)c2ccccc2F)[C@@H](CO)N3)c1 | -13 | -3 | 106* | 100* | 68 | 12 | 16
SMILES | Pf Dd2 inh | C diff HTS | T cruzi growth-1 | T cruzi growth-2 | T cruzi growth-3 | NIH3T3 tox | 3T3 cytotox 2
OC[C@H]1[C@H](c2ccc(C#Cc3ccccc3)cc2)[C@@H]2CN(Cc3cncnc3)CCCCN12 | -27 | 11 | 104* | 107* | 80 | 44* | 105*
CS(=O)(=O)N1CCCCN2[C@H](C1)[C@@H](c1ccc(C#Cc3ccccn3)cc1)[C@@H]2CO | 18 | -6 | 104* | 112* | 45 | 6 | 1
CCCC#Cc1ccc2c(c1)O[C@H](CN(C)C(=O)C1CCCCC1)[C@@H](C)CN([C@@H](C)CO)S2(=O)=O | -52 | 18 | 95* | 88 | 100* | -25 | 104*
Cc1cccc(-c2ccc([C@@H]3[C@@H](CO)N4CCCCN(S(=O)(=O)c5cccc(C)c5)C[C@H]34)cc2)c1 | -35 | -7 | 90 | . | . | . | .
CCCN(C)C[C@@H]1Oc2cc(C#Cc3ccc(F)cc3)ccc2S(=O)(=O)N([C@@H](C)CO)C[C@H]1C | -17 | 4 | 94* | 105* | 40 | 31 | 106*
CC(C)C#Cc1ccc2c(c1)O[C@@H](CN(C)C(=O)Cc1ccccn1)[C@H](C)CN([C@H](C)CO)S2(=O)=O | -53 | 0 | 20 | . | . | . | .
COc1ccc(CN(C)C[C@H]2OCCCC[C@@H](C)Oc3ccc(NC(=O)Nc4cccc5ccccc45)cc3C(=O)N([C@@H](C)CO)C[C@@H]2C)cc1 | -90* | -43 | ? | 97* | 101* | 41* | 103*
